Test results as given in PubChem BioAssay AID1066 (SRMLSC, 2008).
In all, about 190,000 compounds went through this assay and about 790 (0.42%) were called active. The full list was thinned out, with actives kept by preference. Unmarked numbers belong to inactive results.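 The calls were made as follows: active = inhibition above a set limit, the median over all tested compounds plus 3 SD (cut at about 9.5% in these data); inconclusive = no clear call, values can overlap the other calls; inactive = the rest.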

system: HMG-CoA reductase (Enterococcus faecalis, mvaE); experiment: class II HMG-CoA reductase enzyme inhibition – biochemical, Enterococcus faecalis, primary screen (AID 1066);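 also: enzyme runs in reverse so mevalonate oxidation gives rising NADPH absorbance; 0% = complete reaction with DMSO and 100% = background rate lacking mevalonate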; conditions: purified E. faecalis HMGR, NADPH absorbance 340 nm kinetic; at 10 µM; active compounds read high

Row | SMILES | inhibition
1 | CCc1ccc(C(=O)OCC(=O)NCC(F)(F)F)cc1 | -8.47%
2 | Oc1cccc2ccc(/C=C/c3ccc(Br)s3)nc12 | 0.35%
3 | CCOC(=O)CNC(=O)CN1C(=O)CCSc2ccccc21 | 0.21%
4 | COc1ccc(CCCc2nnc(SCc3nc4ccccc4c(=O)[nH]3)n2C)cc1 | 4.13%
5 | COC(=O)/C(NC(C)=O)=C(\C)c1ccc(Cl)cc1 | -0.22%
6 | COC(=O)C(=Nc1ccccc1)/C(C(=O)C(=O)N(C)c1ccccc1)=C(\O)c1ccc(Cl)cc1 | 12.8% (active)
7 | NC(N)=NCCCc1cn(CC(=O)N2CCNCC2)nn1 | -8.27%
8 | COc1ccccc1C(=O)NNC(=O)c1ccc(NC(=O)c2ccccc2)cc1 | 15.3% (active)
9 | CCOC(=O)CC(NC(=O)C1c2ccccc2Oc2ccccc21)c1ccc(C)cc1 (stereo unspecified) | -0.18%
10 | CC(C)(C)N(CC#CCC(O)(c1ccccc1)C1CCCC1)CCO (stereo unspecified) | -1.31%
11 | COC(=O)c1cc(NC(=O)c2nn(C)c(=O)c3ccccc23)cc(C(=O)OC)c1 | -0.04%
12 | O=C1Oc2ccccc2C(=O)/C1=C/c1ccccc1O | -4.42%
13 | Cc1ccc(NC(=O)Nc2cccc(C(F)(F)F)c2)nc1 | -0.23%
14 | CCOc1cc(-c2cc(-c3ccc(OC)cc3)nc(N)c2C#N)ccc1O | -5.02%
15 | O=C(/C=C/c1ccc(Cl)cc1)Nc1ccc(S(=O)(=O)Nc2ncccn2)cc1 | 1.98%
16 | FC(F)Oc1ccccc1NC(=S)Nc1cccc(Cl)c1Cl | -10.5%
17 | O=C1Nc2ccc([N+](=O)[O-])cc2C1=Nc1cccc(CO)c1 | -7.75%
18 | CC1(C)OC(=O)C(=CNC(CO)C(=O)O)C(=O)O1 (stereo unspecified) | -0.06%
19 | C=CCN(CC=C)CCOc1ccccc1[N+](=O)[O-] | -2.7%
20 | Fc1ccccc1CNC(=S)Nc1ccc(Cl)cc1 | -0.98%
21 | CCN(C(=O)CSc1nnc2ccccn12)C1CCS(=O)(=O)C1 (stereo unspecified) | -6.19%
22 | CCOC(=O)C1CCN(S(=O)(=O)c2cc(F)ccc2OC)CC1 | -2.34%
23 | CC(=O)N/C(=C/c1ccc(OC(F)F)cc1)C(=O)O | 0.04%
24 | CCC(=O)Nc1sc(C(=O)Nc2ccccc2)c(C)c1C(=O)OC | 13% (active)

Row | SMILES | inhibition
25 | CC(O)c1cccc(NC(=O)Cc2cccc3ccccc23)c1 (stereo unspecified) | -6.15%
26 | CCOc1ccc(NC(=O)CN2CCN(CC(=O)Nc3ccc(OC)cc3)CC2)cc1 | 11.1% (active)
27 | CCC(=O)Nc1ccc(Nc2nc(Cl)nc(Nc3ccc(NC(=O)CC)cc3)n2)cc1 | -2.77%
28 | CCN1/C(=C/c2ccc3ccc(C)cc3[n+]2CC)Sc2ccccc21 | -2.41%
29 | Cc1cc(C)cc(NC(=S)NCCCN2CCOCC2)c1 | -2.33%
30 | Cc1ncc([N+](=O)[O-])n1CCOC(=O)c1ccc(Br)cc1 | 10% (active)
31 | Cc1cc(C)c[n+](-c2nc3ccccc3nc2[N-]S(=O)(=O)c2cccs2)c1 | -2.15%
32 | O=C(Oc1cccc(NC2=NS(=O)(=O)c3ccccc32)c1)c1ccncc1 | 13.3% (active)
33 | O=C(COC(=O)c1cc(=O)[nH]c2ccccc12)Nc1nc(-c2cccc(Br)c2)cs1 | -0.22%
34 | Cc1cccc(-c2ncc(CN3CCC(CO)(CCCc4ccccc4)CC3)cn2)c1 | 3.07%
35 | CCOc1ccc(N2C(=O)/C(=C/c3ccc(C)o3)N(C)C2=S)cc1 | -5.07%
36 | O=C(O)C1CCCN1S(=O)(=O)c1ccc2c(c1)CCC2 (stereo unspecified) | 0.94%
37 | CC(=O)Nc1ccc(NC(=O)C(C)n2c3ccccc3c3nc(=O)cc(C)n32)cc1 (stereo unspecified) | 3.72%
38 | CCc1ccc(CN2C(=O)c3ccccc3C2C(=O)NCC2CCCO2)cc1 (stereo unspecified) | -2.1%
39 | C/C(=N\OCC(=O)Nc1ccc(Br)cc1)c1cccs1 | -3.94%
40 | CC(=O)c1ccc(NC(=S)N(Cc2ccccc2)C(C)C2CC2)cc1 (stereo unspecified) | -4.01%
41 | Cc1ccc(S(=O)(=O)N2CCOCC2)cc1NC(=O)CSc1nnc(N)s1 | -3.38%
42 | CC(C)(C)NC(=O)CN(C(=O)c1csnn1)c1ccccc1-c1ccccc1 | 3.37%
43 | CSc1ccc(CNCCN2CCOCC2)cc1 | -2.23%
44 | N=C1C(c2nc3ccccc3[nH]2)=C(O)CN1NC(=O)c1c[nH]c2ccccc12 | 1.51%
45 | CNCC(O)CN1CCN(c2ccccc2OC)CC1 (stereo unspecified) | -5.06%
46 | CC1CC(=S)Nc2ccccc2N1Cc1ccccc1 (stereo unspecified) | -4.09%
47 | O=C1CCN(C(=S)NCCc2ccccc2)CC1 | 4.83%
48 | O=C(CSC1CC(=O)N(CCc2ccccc2)C1=O)Nc1ccc(Cl)cc1 (stereo unspecified) | 0.85%

Row | SMILES | inhibition
49 | CCCCN(C(=O)/C=C/c1ccco1)c1c(N)n(CC(C)C)c(=O)[nH]c1=O | 1.3%
50 | CCOC(=O)c1[nH]cnc1C(=O)Nc1ccccc1C | -0.64%
51 | CCN(CC)c1ccc(S(=O)(=O)N2CCOCC2)cc1NC(=O)CSc1cccc[n+]1[O-] | -6.45%
52 | Cc1ccc(Sc2ccncc2S(N)(=O)=O)cc1 | -1.29%
53 | CCOC(=O)Cn1nnnc1C | -2.01%
54 | Cc1[nH][nH]c(=O)c1C(c1ccc2c(c1)OCO2)c1c(C)[nH][nH]c1=O | 4.7%
55 | O=C(Nc1cccnc1)c1ccc(Cl)cc1[N+](=O)[O-] | -3.45%
56 | O=C(COC(=O)c1ccco1)NCc1ccc(Cl)cc1 | -3.08%
57 | CN(CC(=O)Nc1ccccc1F)CC(=O)Nc1ccccc1Br | 9.9% (active)
58 | O=C(Nn1cnc2ccccc2c1=O)c1ccc([N+](=O)[O-])cc1Cl | -1.28%
59 | CCOC(=O)c1sc(NC(=O)COc2ncnc3ccccc23)c(C(=O)OCC)c1C | 3.4%
60 | CCC(=O)/C=C1\Sc2ccccc2N1CC | 11.8% (active)
61 | COc1cc(/C=N/NC(=O)c2cc(C)n(-c3ccc(F)cc3)c2C)cc(OC)c1O | 3.01%
62 | CCOC(=O)CNC(=O)CSc1ccc2nnc(-c3cccnc3)n2n1 | -1.15%
63 | CCN(CC)CCNc1nc(-c2ccc(OC(F)F)cc2)c(C)s1 | -4.92%
64 | Cc1ccc(NC(=S)NCCN2CCOCC2)cc1 | -1.8%
65 | C/C(CC(=O)Nc1cccc(F)c1)=N\NC(=O)C(=O)NC1CCCCC1 | -2.25%
66 | O=C(CCN1c2ccccc2Sc2ccccc21)Nc1ccccc1 | -1.11%
67 | Cc1onc(C(=O)NN)c1C(=O)N1CCN(C(c2ccccc2)c2ccccc2)CC1 | -0.47%
68 | CCOC(=O)c1sc(NC(=O)c2cc(S(=O)(=O)N3CCOCC3)ccc2C)nc1C | -0.38%
69 | COc1cccc(Cn2cnc3c([N+](=O)[O-])c(C)c(C)cc32)c1 | -3.58%
70 | O=C(Nc1cccc(Cl)c1)Nc1ccccc1NS(=O)(=O)c1cccs1 | -2.46%
71 | O=C(N/N=C/c1ccco1)c1ccc(C(=O)N/N=C/c2ccco2)o1 | 3.83%
72 | COCc1c(N)c(C)nc(Cl)c1C#N | -1.22%

Row | SMILES | inhibition
73 | CCN=C1S/C(=C\c2cc(Br)ccc2OCC(=O)OCC)C(=O)N1CC | -2.47%
74 | CC(C)OC(=O)CN1C(=O)c2ccccc2C1=O | 0.65%
75 | Cc1cc(C(=O)N/N=C/c2ccc(O)c([N+](=O)[O-])c2)c(C)n1-c1ccc(F)cc1 | 11.2% (active)
76 | COC(=O)C1=C(C)N(c2ccc(C)cc2)/C(=C/c2ccc(O)cc2)C1=O | 1.84%
77 | NNC(=O)C1CC(O)CN1S(=O)(=O)c1ccc(Cl)cc1 (stereo unspecified) | -8.75%
78 | Cc1noc(/C=C/c2ccco2)c1S(=O)(=O)N1CCC(C(=O)Nc2ccc(Cl)cn2)CC1 | 0.34%
79 | CN(C)S(=O)(=O)c1ccc(NC(=O)N2CCOCC2)cc1 | 15.2% (active)
80 | COc1ccc(CC2(CO)CCN(Cc3cnn(C)c3)CC2)cc1 | 1.94%
81 | CC(=O)Nc1ccc(S(=O)(=O)N2CCN(C3CCCCCCC3)CC2)cc1 | -5.25%
82 | O=C1c2ccccc2C(=O)N1CCC(O)C[N+](=O)[O-] (stereo unspecified) | 14.4% (active)
83 | O=C(Nc1ccccc1)N1CCN(C(=O)Nc2ccccc2)CC1 | -2.68%
84 | CN(Cc1ccccn1)Cc1nc(-c2ccc(Cl)cc2)no1 | -4.55%
85 | CN(CC(=O)Nc1ccccc1[N+](=O)[O-])Cc1ccc(Br)cc1 | -2.46%
86 | COC(=O)c1c(NC(C)=O)sc(C(=O)Nc2ccccc2OC)c1C | -2.99%
87 | CCn1c(/C=C/c2ccc([N+](=O)[O-])o2)nc2ccccc2c1=O | -2.94%
88 | CCOc1ccc(NC(=O)N2CCN(CC)CC2)cc1 | -2.53%
89 | COc1ccc(-c2cc(-c3ccc(N)cc3)nc(N)c2C#N)cc1OC | 11.6% (active)
90 | N#CC(=C1CCCC1)c1nc(-c2ccc(Cl)cc2)cs1 | 25.7% (active)
91 | O=C(CCc1[nH]c2ccccc2c1Sc1ccccc1)N(CCO)CCO | -1.48%
92 | Cc1cccc(C(=O)NCCCN2CCCC2=O)c1 | -2.71%
93 | Cc1ccc(NC(=O)CN2CCC(C(N)=O)CC2)cc1[N+](=O)[O-] | -7.59%
94 | CCOC(=O)N1CCN(CC(=O)Nc2ccc(F)cc2)CC1 | -2.98%
95 | CC(Sc1nnnn1C1CCCCC1)C(=O)O (stereo unspecified) | 3.4%
96 | CCCC(=O)Nc1cccc(NC(=S)NC(=O)C(C)Oc2ccc(Cl)cc2Cl)c1 (stereo unspecified) | -6.26%
